Screening data: PubChem, Center for Chemical Genomics, University of Michigan
The entries come from a sample that favours hits as a whole.
Dicer inh: inhibitors of Dicer pre-microRNA processing, primary screen, biochemical, cat-ELCCA, chemiluminescence. cat-ELCCA pre-miR-21 Dicer processing; stronger effect = higher value. z-score at 25 µM. 47,000 compounds, 6% hits. AID 1347074, 2019; in the data active = z-score above about 3, passing the limit was not always enough;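 also: plate controls were vehicle for no effect and no enzyme for full effect; higher signal means more uncleaved substrate so more Dicer inhibition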
* marks the source's active call; other numbers are inactive results.

SMILES | Dicer inh
Cn1c2c(c(=O)n(C)c1=O)CN(CCCC(=O)O)CN2 | -1.85
Cc1cccc(OCc2nc(-c3ccncc3)no2)c1C | 0.45
OCc1nc2ccccc2n1Cc1cccc(Br)c1 | -0.25
Cc1cc2n(n1)C(c1ccc(O)c(O)c1)Nc1ccccc1-2 (stereo not given) | 6.61*
CCOc1ccc(S(=O)(=O)Nc2c(C)n(C)n(-c3ccccc3)c2=O)cc1 | 0.71
CS(=O)c1sc(C#N)c2c1C(=O)CCC2 (stereo not given) | -1.69
COc1ccc(OC)c(C2Oc3ccccc3C3CC(c4ccccc4O)=NN32)c1 (stereo not given) | 5.97*
FC(F)(F)c1cc(-c2ccc(Br)cc2)nc2ncnn12 | -0.18
O=C1NNC(c2ccccc2)C1c1ccccc1 (stereo not given) | 3.47*
O=C(Nc1nnc(COc2ccc(Cl)cc2)s1)c1ccco1 | 3.99*
Cc1ccc(C)n1-c1cc([N+](=O)[O-])ccc1-n1ccnc1 | 0.09
Fc1ccc(Cn2nnc3ccccc32)cc1 | 2.61
COc1ccccc1C1C(C#N)=C(C)NC2=C1C(=O)CC(c1ccccc1)C2 (stereo not given) | 0.45
CCOC(=O)NC(Nc1ccc(C)c(C)c1)(C(=O)OCC)C(F)(F)F (stereo not given) | 1.63
Cc1ccc(F)cc1NC(=O)Nc1nnc(C2CC2)s1 | -0.76
O=C(C1CCCCC1)N(c1ccc2oc(=O)sc2c1)S(=O)(=O)c1cccs1 | 3.72*
Cc1ccc2cccc(OS(=O)(=O)c3ccc(C(C)C)cc3)c2n1 | -2.04
O=[N+]([O-])c1ccc(Oc2c(Cl)cccc2Cl)nc1 | -0.86
COc1cccc(-c2cnc(NCc3ccc(Br)cc3)n2C)c1 | 0.77
COc1cc(C2CC(=O)Nc3nc(N)[nH]c(=O)c32)ccc1OCc1ccc(F)cc1 (stereo not given) | -1.11
O=c1nc(/C=C/c2ccc(O)c(O)c2)oc2ccccc12 | 3.95*
CC1(C)N=C(N)N=C(N)N1c1cccc(C(F)(F)F)c1 | 0.13
Oc1ccccc1C=Nc1n[nH]c2ccccc12 | 3.49*
OC1(c2ccc(F)cc2)Cc2ccccc2C2=NCCN21 (stereo not given) | 5.64*
COc1ccc(-c2cc(C)nc3ncnn23)cc1 | 0.07
SMILES | Dicer inh
COc1cc([N+](=O)[O-])c(C)cc1Sc1ccc(C)cc1 | -0.13
CC1=C(C(=O)OC(C)C)C(c2ccccc2Cl)C2=C(CCCC2=O)N1 (stereo not given) | -0.99
Cc1ccc(C)c(S(=O)(=O)Nc2ccc3oc4c(c3c2)C(=O)CCC4)c1 | -1.4
CC1CN(C(=N)c2ccc(Cl)cc2)CC(C)O1 (stereo not given) | 1.01
O=C(c1ccc(Cl)c(Cl)c1)c1cc2cc(Cl)ccc2o1 | -0.22
CCN(CC)CCn1c(NCc2ccc(C)cc2)nc2ccccc21 | 0.08
Cc1ccc(C)n1-c1ccc(Cl)cc1C(=O)O | 12.3*
CC(C)(C)OC(=O)N[C@@H](Cc1ccccc1)C(=O)NNC(=S)NCC1CC1 | 2.11
Cc1cccc(NC(=O)Nc2ccc(Cc3ccc(NC(=O)Nc4cccc(C)c4)cc3)cc2)c1 | 2.69
C=CCOc1ccc(C2c3c(oc4ccccc4c3=O)C(=O)N2c2nc(C)c(C)s2)cc1OCC (stereo not given) | -0.99
COC(=O)c1cc(NC(=O)NC(=O)c2c(Cl)cccc2Cl)ccc1OCS(=O)(=O)c1ccc(Cl)cc1 | 0.45
Nc1ccc2nc(SCC(=O)N3CCCCC3)sc2c1 | -3.69
COc1cc(C2Oc3ccccc3C3CC(c4ccccc4O)=NN32)ccc1O (stereo not given) | 11.1*
COc1ccc(C(C)=O)cc1CSCC(=O)Nc1ccc(Cl)cc1 | 0.3
COc1cccc(C2Nc3ccccc3NC3=C2C(=O)CC(c2cccs2)C3)c1 (stereo not given) | 3.38*
O=C(O)CCC1CCCCCCCCCC(CCC(=O)O)C1=O (stereo not given) | -1.1
CCCc1ccc(-n2[nH]nnc2=S)cc1 | 1.94
CC(C)(C)OC(=O)NC(Cc1ccccc1)C(N)=O (stereo not given) | 0.33
Clc1cc(Br)cc(Cl)c1-n1cccc1 | 0.02
COc1cc2c(cc1OC)/C(=C/c1ccc(C(F)(F)F)cc1)C(=O)N2 | -0.13
COC(=O)c1ccc(C2Nc3ccc(C)cc3-c3cc(C)nn32)cc1 (stereo not given) | -0.59
O=C(CC1(O)C(=O)N(CN2CCCCC2)c2ccc(Br)cc21)c1ccc(Cl)cc1 (stereo not given) | -0.38
CCOC(=O)c1sc2nc(C)cc(C)c2c1N(C(C)=O)C(C)=O | 3.36*
O=C(Oc1ccc(OC(=O)c2ccncc2)cc1)c1ccncc1 | 0.9
CCc1nc(C)cn1S(=O)(=O)c1cc(C(C)C)c(C)cc1OC | -0.18
SMILES | Dicer inh
Cc1oc2cc(Br)c(OC(=O)C(C)C)cc2c1C(=O)OC(C)C | -1.85
O=C1C(=O)N(CCCN2CCOCC2)C(c2cccs2)/C1=C(\O)c1ccc(Cl)cc1 (stereo not given) | 1.61
Cn1ccnc1SCC(=O)c1ccc(Cl)cc1 | 0.03
COc1ccc2cc(C(C)C(=O)Nc3ccc(OC(F)(F)F)cc3)ccc2c1 (stereo not given) | 0.66
O=C(Nc1c(-c2ccccc2)nc2ccccn12)c1ccco1 | 4.89*
COc1ccc(S(=O)(=O)N(C(=O)C(C)C)c2ccc3oc(=O)sc3c2)cc1 | 0.09
